Screening data as filed in PubChem.
FMDV inh: foot and mouth disease virus antiviral activity; FMDV antiviral cell-based qHTS; Potency, µM (doses to about 57.9 µM), for the others: top-dose activity change, negative = inhibition, actives largely listed as inhibitors; hit rate 1.2% among 410,000; AID 1159524; calls by dose curve; tested in HEK293T cells; note: read-out not given here; potency is the fitted concentration of half-maximal effect; nearly all actives have a fitted effect of over 45% in size
MARV entry inh: inhibitors of Marburg virus binding or cell entry | Marburg virus pseudotyped entry inhibition, cell reporter | Potency, µM (series often up to 37.8 µM), for inactives: at the top dose activity change, negative = inhibition, actives largely listed as inhibitors | hit rate 1.8% among 300,000 | AID 540276; calls by dose curve; tested in HEK293 cells; note: potency is the fitted concentration of half-maximal effect
Lassa entry inh: blocks Lassa virus binding to or entry into cells; Lassa virus pseudotype entry inhibition, cell reporter; Potency, µM (highest dose often 37.9 µM), for inactives: top-dose activity change, negative = inhibition, actives largely listed as inhibitors; hit rate 1.2% among 300,000; AID 540256; calls by dose curve; tested in HEK293 cells; note: potency is the fitted concentration of half-maximal effect; nearly all actives have a fitted effect of over 50% in size
HCMV antiviral: inhibitors of human cytomegalovirus | hit rate 4.5% among 410,000 | activity change, negative = inhibition, % at 57.5 µM | HFF cells, HCMV-luciferase reporter, 72 h; stronger effect = lower value; in the data active = activity change below about -60%; inconclusive = no clear call, values can overlap the other calls; inactive = above about -39%
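Luciferase read-out from HCMV-luciferase-infected HFFs (MOI 1 PFU/cell) 72 h post infection at 37C; compounds added after 16 h cell attachment; activity normalized between buffer-only basal and Salinomycin (10uM) inhibitor controls.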
Active calls of the source: *; ? = inconclusive; · = no result shown; [ ] = remark or other dose. Most compounds without a hit are left out; they make up all but 6.2% or so of the library. % is set by controls: 0 for no effect and ±100 for the full control effect.

SMILES	FMDV inh	MARV entry inh	Lassa entry inh	HCMV antiviral
O=C(CC1SC(=NCC2CCCO2)NC1=O)Nc1cccc2ccccc12 (centres undefined)	-0.8%	?	-8.1%	2.0
O=C(Nc1ccc(CN2CCOCC2)cc1)c1ccc(Cl)cc1	4.2%	·	·	?
COc1ccc2c(c1)c(=O)c(C(=O)c1ccc(C)cc1)cn2Cc1ccccc1F	-27.4%	11.2µM*	?	-69.2*
COc1coc(C(O)CN)cc1=O (centres undefined)	17.5%	-0.5%[46.1 µM]	-0.4%	-32.5
O=C(Nc1sc2c(c1C(=O)O)CCCCC2)c1ccccc1	-18.7%	7.08µM*	?	10.8
COc1ccc(C2(O)CCN(CC(=O)Nc3nc(-c4ccccc4)cs3)CC2)cc1	28.2µM*	?	?	-35.6
Clc1ccc(-c2cc(-c3nnc4n3CCCCC4)c3ccccc3n2)cc1	?	-6.8%	6.1%	-72.4*
N#CC1=C(N)NC(SCc2ccc(F)cc2)=C(C#N)C12CCCCC2	-24.4%	7.94µM*	?	-26.2
CCOC(=O)c1ccc(-c2ccc(/C=C(\C#N)c3nc4ccc(C)cc4[nH]3)o2)cc1	-18.9%	·	?	-79.2*
CC1CC(C)CN(C(=O)c2ccc(S(=O)(=O)N3CC(C)CC(C)C3)cc2)C1 (centres undefined)	-19.9%	?	?	-65.0*
Cc1ccc(-n2ncc3c(SCc4cccc(C)c4)ncnc32)cc1	8.1%	?	1.5%	-3.5
CCCc1nc(SCC(=O)NC2CC2)c2c(C)c(C)sc2n1	-11.3%	17.9%[46.1 µM]	2.2%[46.1 µM]	54.6
CCOC(=O)[C@H]1[C@H]2COc3ccc(OC)cc3[C@@H]2N2C(=O)c3ccccc3NC(=O)[C@@]12C	-4.3%	·	·	-80.0*
Cc1cc(NC(=O)c2cccc(S(=O)(=O)Nc3cccc(C(=O)O)c3)c2)no1	1.3%	0.4%	-0.8%	67.3
COc1ccccc1NC(=O)c1ccc(S(=O)(=O)N2CCCC(C)C2)cc1 (centres undefined)	-24.4%	2.8%[46.1 µM]	-9.7%	-63.5*
CC1=C(C(=O)Nc2ccc(Cl)cc2)C(c2ccccc2C)n2ncc(C(=O)Nc3ccc(C)cc3)c2N1 (centres undefined)	-15.5%	5.62µM*	?	-31.8
Cc1ccc(-c2noc(CCC(=O)Nc3cc(C)ccn3)n2)cc1	-13.7%	-10.3%[46.1 µM]	0.4%	-71.5*
C=C[C@@H]1c2cccc(C)c2N(S(=O)(=O)c2ccc(C)cc2)[C@H](c2ccc(OC(C)=O)cc2)C1(C#N)C#N	-22.1%	·	·	-79.1*
COc1ccccc1C(C)NC(=O)CCC(=O)N1CCN(S(=O)(=O)c2ccc(Cl)cc2)CC1 (centres undefined)	35.5µM*	?	?	-32.9
CCC(CC)C(=O)c1c[nH]c(C(=O)NCC2CCCO2)c1 (centres undefined)	-15.0%	0.8%	7.08µM*	2.1
CCCc1ccc(S(=O)(=O)N2CCC(c3nnc(-c4cccc(C)c4)o3)CC2)cc1	5.3%	-25.5%[46.1 µM]	2.3%[46.1 µM]	-77.7*
CN(CC(=O)Nc1ccc(Cl)cc1)C(=O)c1ccc(N2CCCC2=O)cc1	14.9%	·	·	-15.5
O=C(Cn1cccc1C(=O)c1ccccc1)NCc1ccc2c(c1)OCO2	44.5%	5.8%	?	21.8
Cc1ccccc1NC(=S)NNc1ncc(C(F)(F)F)cc1Cl	-26.3%	?	-39.0%	1.5
O=C(CN1C(=O)S/C(=C\c2ccc(F)cc2)C1=O)NC1C=CS(=O)(=O)C1 (centres undefined)	-6.4%	·	·	?
SMILES	FMDV inh	MARV entry inh	Lassa entry inh	HCMV antiviral
O=C(N/N=C\c1cc(Cl)ccc1O)c1ccc(S(=O)(=O)N2CCCCC2)cc1	-21.8%	?	?	-103.0*
Cc1ccc(CNC(=O)c2cc(S(=O)(=O)N3CCCC(C)C3)cn2C)cc1 (centres undefined)	1.3%	·	-0.3%[46.1 µM]	10.8
O=C(CNC(=O)c1ccccc1F)N/N=C/c1cc(Br)ccc1OC(=O)/C=C/c1ccco1	-16.6%	?	?	-82.8*
Cc1ccc(OCC(=O)c2cc(C)n(-c3ccccc3)c2C)c([N+](=O)[O-])n1	?	?	?	-98.6*
CC(C)C[C@H](NC(=O)c1[nH]cnc1C(=O)Nc1ccccc1)C(=O)OC(C)(C)C	0.0%	·	·	-102.4*
CC(=O)OC1C[C@@]2(C)C(c3ccoc3)C[C@H]3O[C@@]32[C@@]2(C)C(=O)C(O)=C3C(C)(C)C(=O)C=C[C@]3(C)C12 (some centres undefined)	7.94µM*	·	·	·
CC(NCC(=O)Nc1ccccc1C(=O)NC1CC1)c1ccc(S(N)(=O)=O)cc1 (centres undefined)	-21.2%	·	·	6.5
C=CCn1c(-c2ccc(Cl)cc2)cnc1SC(C)C(=O)NC(N)=O (centres undefined)	?	-8.3%[46.1 µM]	-4.8%	-73.8*
Cc1ccc2[nH]c(=O)c(CN(Cc3cccs3)C(=S)NCc3ccco3)cc2c1	0.0%	?	?	?
COC(=O)C1CCN(c2csc3ccc(Cl)cc3c2=O)CC1	24.9%	·	7.4%[46.1 µM]	24.0
CC(C)C[C@@H]1CN(CCCC[C@H]2CNC(=O)C(=O)N2CCC2CCCCC2)C(=O)C(=O)N1CCC1CCCCC1	?	·	·	-14.7
CC(OC(=O)CN1C(=O)NC2(CCCC2)C1=O)C(=O)c1ccc(C(C)(C)C)cc1 (centres undefined)	-23.1%	18.3%	-6.2%	-12.4
COc1ccc(NC(=O)c2cc(CC(C)C)nc3ccccc23)cc1	15.4%	·	·	-77.2*
Cn1nc([N+](=O)[O-])c(C(C#N)c2nc3ccccc3n2C)c(Cl)c1=O (centres undefined)	-9.4%	0.2%	1.9%	-75.6*
CC(C)[C@@]1(NC(=O)[C@H]2CC3c4cccc5[nH]cc(c45)C[C@H]3N(C)C2)O[C@@]2(O)C3CCCN3C(=O)[C@@H](Cc3ccccc3)N2C1=O (some centres undefined)	-11.7%	·	·	·
